We go through 40 compounds from PubChem BioAssay (NCI).

The panel holds about 79,000 compounds, 15% with a hit somewhere; the sample as a whole holds those more often. Values without a mark were called inactive. Calls of active or inactive are those of the source. No stated cut-off is given here; in the data, active means growth inhibition above about 70%; inactive means the rest.

This assay is described as follows: NCI Yeast Anticancer Drug Screen. Data for the cln2 rad14 strain (AID 165).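 Further: 0% = growth equal to vehicle treated cultures.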 The following applies: S. cerevisiae cln2 rad14 strain, at 50.0 µM, hits give high values. In a few lines:
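Each compound was tested on cln2 rad14 yeast. Inhibition of growth was calculated against vehicle-exposed controls.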
As for `Cc1cc(N=C2C=CC(=O)C=C2)ccc1O`, the growth inhibition was 10.2%.

`CCCCOc1ccc([N+](=O)[O-])cn1`: the growth inhibition is 26.1%.

Take `CCCCCCCCCc1ccc(COCCCC)cc1`: the growth inhibition is 50.1%.

Consider `CC(C(=O)C(=O)Nc1ccc(Cl)cc1)C(=O)c1ccc(Cl)cc1` (stereo not given), for which the growth inhibition was -14.9%.

Take `[N-]=[N+]=Nc1ccnc2c(C(F)(F)F)cccc12`: the growth inhibition is -60.2%.

For the compound `CCCC(=O)Oc1ccc2ccccc2c1`, the growth inhibition was 14.7%.

For the compound `COc1ccc(OC)c2c(Nc3ccc(S(=O)(=O)O)c4cc(S(=O)(=O)O)cc(S(=O)(=O)O)c34)cc(C)nc12`, the growth inhibition was 3.1%.

Turning to `CCOC(=O)c1ccc(NCc2cccc([N+](=O)[O-])c2)cc1`, the growth inhibition is 0.45%.

`Cc1ccc([N+](=O)[O-])cc1Br`: the growth inhibition was -11.8%.

On to `C#CCOC(=O)C(N)CS` (stereo not given), for which the growth inhibition is 9.8%.

In the case of `O=C(Nc1ccc(C2=NCCN2)c(O)c1)c1ccc(C(=O)Nc2ccc(C3=NCCN3)c(O)c2)cc1`, the growth inhibition was 36.2%.

`C1CCCC(N2N=NC3C4CC(C5N=NN(C6CCCCCC6)C45)C32)CC1` (stereo not given): the growth inhibition was 64.8%.

On to `CC(CN(C)C)CN1c2ccccc2Sc2ccccc21` (stereo not given), for which the growth inhibition was -2.95%.

Consider `COc1cc2c(cc1OC)C(=O)C1(CO)COC(=O)C1C2` (stereo not given), for which the growth inhibition is -1.4%.

`O=[N+]([O-])c1ccc(/C=N/C(/N=C/c2ccc([N+](=O)[O-])cc2)c2ccc([N+](=O)[O-])cc2)cc1`: the growth inhibition was 1.55%.

In the case of `CN(C)c1cc(N(C)C)c2cc(C#N)ccc2n1`, the growth inhibition was -5.45%.

With `Nc1nc(=S)c2[nH]cnc2[nH]1`, the growth inhibition is -91.7%.

As to `Cc1c(C)c2cc(Br)ccc2[nH]c1=O`, the growth inhibition is 6.45%.

On to `Nc1ccccc1SC(CC(=O)c1ccccc1)c1cccc([N+](=O)[O-])c1` (stereo not given), for which the growth inhibition is -29.6%.

For the compound `COc1cc(/C=N\N=C(/C)c2ccc(C)cc2C)cc(OC)c1OC`, the growth inhibition is 22.9%.

Consider `COC(=O)CCC(=O)CN1C(=O)c2ccccc2C1=O`, for which the growth inhibition was 11.5%.

For `C[N+](C)(Cc1cccc(Cl)c1)c1nnn[n-]1`, the growth inhibition was -22.6%.

Consider `COc1ccc(C(=O)/C=C/c2c[nH]c3ccccc23)c(O)c1`, for which the growth inhibition is -43.2%.

As to `COc1ccccc1/C=N/Nc1ccc([N+](=O)[O-])cc1[N+](=O)[O-]`, the growth inhibition was -16.6%.

Regarding `O=C(OCc1ccccc1)c1ccccc1`, the growth inhibition is -13.3%.

With `CCCCCCCCN1COC2CCc3ccccc3C21` (stereo not given), the growth inhibition is 87.6% (active).

Regarding `COC1OC(CO)C(O)C(NC(=O)[C@H](Cc2ccc(O)cc2)NC(=O)OCc2ccccc2)C1O` (stereo not given in full), the growth inhibition is -6.05%.

As to `CCCCCCCCCCC/C=N\[N+](C)(C)C`, the growth inhibition is 96.8% (active).

Turning to `O=C(O)c1c2c(nc3ccccc13)CCC2`, the growth inhibition is -14.5%.

Take `O=c1cc(-c2ccc(O)cc2)oc2cc(O)cc(O)c12`: the growth inhibition is -43.5%.

As for `CC(=O)Oc1ccc(C2(c3ccc(OC(C)=O)cc3)C(=O)Nc3ccccc32)cc1`, the growth inhibition was -0.65%.

With `OC1CCCCC2CC2C1O` (stereo not given), the growth inhibition was -44.7%.

`NC(=O)N1CCCC1=O`: the growth inhibition is -8.5%.

For the compound `O=C1CC2C3CC4(OCCO4)C4C3CC2C14` (stereo not given), the growth inhibition was 8.65%.

Consider `COc1cc(NC(C)CCCN)c2nccc(C)c2c1` (stereo not given), for which the growth inhibition is -8.15%.

In the case of `O=C1NC(=O)C(c2ccc(C(=O)O)cc2)N1` (stereo not given), the growth inhibition was 8.45%.

Turning to `OCc1ccccc1F`, the growth inhibition was -15.3%.

Regarding `NS(=O)(=O)c1ccc(NC(=O)Nc2cccc(Cl)c2)cc1`, the growth inhibition is -4.9%.

As for `Cc1ccc(C)c(NC(=O)Oc2ccc(Cl)cc2Cc2ccccc2)c1`, the growth inhibition was 11.8%.

For `S=c1[nH]ncn2nc3ccccc3c12`, the growth inhibition is -45.5%.
